LDHA inh – blocks human lactate dehydrogenase A | purified LDHA, NADH/diaphorase-resazurin fluorescence; active compounds read low | activity change, % (values are at about 110 or 230 µM) | hit rate 0.15% among 480,000 | AID 1347041; in the data active = activity change below about -30%; inconclusive = mostly about -25% to -30%;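 also: plate controls were DMSO wells for no effect and wells without enzyme for full effect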
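Human LDH5 at 2 nM final in Tris HCl pH 7.4 with 0.06 mM NADH and 0.2 mM pyruvate, reacted 5 minutes at room temperature. Remaining NADH coupled via diaphorase/resazurin; resorufin fluorescence read at 0 and 20 minutes, normalized to enzyme-free and DMSO wells.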
EPAC1 ag – agonists of human EPAC1; EPAC1 agonist qHTS, biochemical assay; response scale: 100% = response to 6.5 mM cAMP; Potency, µM (top dose mostly 154 µM), for inactives: at the top dose activation, hits mostly activators; hit rate 0.073% among 360,000; O95398; also: potency is read from the fitted curve at half-maximal effect; nearly all actives have a fitted effect of over 60% in size
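Nucleotide exchange assay: 100 nM EPAC1 with 250 nM Rap1B loaded with BODIPY-GDP and 50 uM GDP, room temperature. Fluorescence (480/540 nm) read every 5 min for 30 min; signal change normalized to 6.5 mM cAMP as full agonist.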
EPAC2 antag – antagonists of human EPAC2; Potency, µM (titrated, usually from 114 µM), without a hit: at the top dose activity, negative = inhibition, actives largely listed as inhibitors; EPAC2 GEF exchange of Rap1B-BODIPY-GDP, fluorescence; hit rate 0.18% among 360,000; also: potency is read from the fitted curve at half-maximal effect; % is scaled to controls: 0 for no effect and ±100 for the full control effect; nearly all actives have a fitted effect of over 45% in size
EPAC2 ag – EPAC2 (human) agonism; Q8WZA2; EPAC2 activation, biochemical qHTS; response scale: 100% = 6.5 mM cAMP response; Potency, µM (top dose mostly 154 µM), for inactives: at the highest dose activation, actives largely listed as activators; hit rate 0.079% among 360,000; also: potency is read from the fitted curve at half-maximal effect; nearly all actives have a fitted effect of over 50% in size
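Guanine nucleotide exchange by EPAC2 is measured as reduced fluorescence of BODIPY-GDP once it is released from 250 nM Rap1B. Plates are read kinetically for 30 min at room temperature; results are scaled to 6.5 mM cAMP.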
USP1 inh – inhibitors of human USP1/UAF1 deubiquitinase; recombinant USP1/UAF1, Ub-Rhodamine cleavage fluorescence; Potency, µM (titrated, usually from 57.1 µM), without a hit: top-dose activity change, negative = inhibition, usual class: inhibitors; hit rate 0.23% among 390,000; O94782; also: potency is read from the fitted curve at half-maximal effect; % is scaled to controls: 0 for no effect and ±100 for the full control effect; nearly all actives have a fitted effect of over 60% in size
Target sequence (O94782 whole entry, looked up): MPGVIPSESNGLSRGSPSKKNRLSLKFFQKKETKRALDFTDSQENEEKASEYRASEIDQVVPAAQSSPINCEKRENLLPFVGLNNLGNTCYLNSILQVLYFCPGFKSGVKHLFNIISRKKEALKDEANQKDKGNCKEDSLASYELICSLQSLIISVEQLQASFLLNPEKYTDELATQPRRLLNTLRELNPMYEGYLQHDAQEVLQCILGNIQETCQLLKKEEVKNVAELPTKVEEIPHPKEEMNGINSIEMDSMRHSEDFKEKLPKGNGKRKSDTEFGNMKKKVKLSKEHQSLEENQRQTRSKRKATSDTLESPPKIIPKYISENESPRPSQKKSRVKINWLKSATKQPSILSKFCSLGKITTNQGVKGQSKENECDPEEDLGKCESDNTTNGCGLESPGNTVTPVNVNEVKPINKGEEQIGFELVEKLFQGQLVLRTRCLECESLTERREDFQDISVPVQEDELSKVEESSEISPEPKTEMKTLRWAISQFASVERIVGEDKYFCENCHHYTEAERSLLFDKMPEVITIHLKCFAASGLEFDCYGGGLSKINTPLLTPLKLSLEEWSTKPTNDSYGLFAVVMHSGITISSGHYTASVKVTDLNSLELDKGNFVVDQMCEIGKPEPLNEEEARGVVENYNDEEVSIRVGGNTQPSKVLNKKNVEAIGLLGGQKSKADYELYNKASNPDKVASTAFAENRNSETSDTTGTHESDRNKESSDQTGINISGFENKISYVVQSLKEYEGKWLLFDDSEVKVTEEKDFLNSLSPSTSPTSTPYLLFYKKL
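USP1/UAF1 complex (1 nM) preincubated 15 min at room temperature with compound, then Ub-Rho substrate (150 nM final) added. Kinetic fluorescence at 480/540 nm over 6 reads at 60 s intervals; 50 mM HEPES pH 7.8, 0.5 mM EDTA, 0.1 mg/ml BSA, 1 mM TCEP, 0.01% Tween-20.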
EPAC1 antag – blocks human EPAC1 exchange factor | EPAC1 GEF assay, Rap1b-BODIPY-GDP exchange fluorescence | O95398 | Potency, µM (series often up to 115 µM), for the others: top-dose activity change, negative = inhibition, actives largely listed as inhibitors | hit rate 0.14% among 360,000 | AID 720709;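 also: potency is read from the fitted curve at half-maximal effect; plate controls were vehicle for no effect and positive control for full effect; nearly all actives have a fitted effect of over 50% in size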
Numbers without * were called inactive; i = inactive; ? = inconclusive; nt = no result given. Sampled rows, rich in hits. Any-hit rate of the full collection: about 0.56%. Unless noted, calls follow the shape of the dose curve; as a rule, active = well fitted curve in the direction sought with a large enough effect; inconclusive = small, poorly fitted or top-dose-only effect, or another doubt; inactive = no such curve, though single readings can be large; an effect the other way counts as inactive or inconclusive.

SMILES | LDHA inh | EPAC1 ag | EPAC2 antag | EPAC2 ag | USP1 inh | EPAC1 antag
Cc1cccc(N(Cc2ccccc2)C(=O)CSC(C)C(=O)Nc2cc(C)on2)c1 (stereo unspecified) | -6.3 | 112µM* | -6.9% | 5.4% | -9.7% | -11.6%
N#Cc1c(-c2ccccc2)oc(=O)c2ccccc12 | 2.3 | 7.5% | -2.0% | -3.9% | -13.1% | -11.3%
O=C(Nc1ccccc1N1CCOCC1)c1cccc2c(Br)cccc12 | -1.1 | -4.7% | 14.1µM* | -2.0% | -18.2% | -10.1%
CCc1ccc2c(c1)NC(=O)C2(C)Cc1ccc(Cl)s1 (stereo unspecified) | -3.0 | -4.7% | ? | 13.4% | nt | -15.2%
O=c1ccc2c(-c3ccccc3)c3ccc(O)cc3oc-2c1 | 14.3 | ? | i | 13.6% | 3.55µM* | 148.3%
Cc1nn(-c2ccccc2)c(C)c1CN(C)C(=O)CCNC(=O)c1ccc(Cl)cc1 | 3.2 | nt | nt | nt | nt | nt
COc1ccc2nc(N3CCCC3)c(C#N)cc2c1 | 9.9 | ? | 32.4% | ? | 28.2µM* | 32.0%
NC(=O)c1ccc(N=C2C(=O)Nc3ccc([N+](=O)[O-])cc32)cc1 | -3.0 | 3.3% | ? | 5.0% | 14.1µM* | ?
Cc1ccc2c(CSc3nnnn3C(C)(C)C)cc(=O)oc2c1 | 1.0 | nt | nt | nt | nt | nt
O=C(CN1CCN(CC(=O)Nc2ccccc2C(=O)c2ccccc2)CC1)Nc1ccc(F)cc1 | -31.9* | nt | nt | nt | nt | nt
Clc1ccc(-c2csc(=Nc3cccnc3)n2CCCn2ccnc2)cc1Cl | -8.2 | 6.5% | -7.3% | -2.3% | -1.1% | 9.5%
N#C/C(=C/C1=C(N2CCOCC2)C(=C/c2cccc([N+](=O)[O-])c2)/CC1)C(=O)Nc1ccccc1F | -6.6 | -1.9% | 79.4µM* | -6.6% | -8.7% | 0.6%
COc1cccc2cc(C(C)N(CCCN3CCOCC3)C(=S)Nc3cccc(C)c3)oc12 (stereo unspecified) | -0.6 | 8.8% | -8.0% | 20.7% | -8.3% | 56.2µM*
O=S(=O)(c1cc(O)ccc1O)c1cccc2c(S(=O)(=O)c3cc(O)ccc3O)cccc12 | -0.7 | 8.0% | 4.3% | 0.3% | ? | 79.4µM*
CN(C)CCNC(C(=O)Nc1cccc(S(=O)(=O)N2CCOCC2)c1)c1ccccc1 (stereo unspecified) | -12.7 | -4.2% | 3.8% | 0.5% | -6.3% | 3.5%
CCN(C(=O)c1ccco1)c1nc(-c2ccc(C)cc2)cs1 | 7.9 | nt | nt | nt | nt | nt
COc1cc(C)c2c(c1C=O)Oc1c(c(C)c(O)c3c1C(O)OC3=O)OC2=O (stereo unspecified) | -0.3 | -0.3% | ? | -2.4% | 15.8µM* | -29.7%
NS(=O)(=O)c1cccc(C(=O)NC2CCSc3ccccc32)c1 (stereo unspecified) | -1.6 | -3.9% | -17.8% | -6.6% | -0.9% | 4.3%
COc1ccc(NS(=O)(=O)c2ccc(O)c(NC(=O)c3cc4c(C)nn(-c5ccc(F)cc5)c4s3)c2)cc1 | -15.0 | -17.2% | -4.5% | -7.8% | ? | 50.1µM*
CCCNC(=O)NC(=O)CSc1nc2ccccc2c(=O)n1C(C)CC (stereo unspecified) | -0.7 | nt | nt | nt | nt | nt
CCOC(=O)CC(=O)CSc1nc(CC)c(C)cc1C#N | 3.3 | 2.6% | 0.8% | 23.3% | -12.1% | -19.0%
Cn1cc(-c2cc3n(n2)CCC(=O)N3CC(=O)NCc2ccc(Cl)cc2)c2ccccc21 | -5.1 | nt | nt | nt | -16.3% | nt
COc1cc(NC(=O)c2cc3nc(-c4ccccc4)cc(-c4ccccc4)n3n2)cc(OC)c1OC | 1.6 | 7.5% | -14.5% | 17.9% | -12.6% | 56.2µM*
COc1ccc(Cl)cc1S(=O)(=O)N1CCN=C1C | 2.4 | -14.4% | -13.9% | -7.0% | -7.1% | 3.0%
C=C(C)Cn1c(C)cc(C)c(S(=O)(=O)c2ccc(C)cc2)c1=O | 8.1 | -9.1% | 35.5µM* | 9.7% | ? | -15.0%
SMILES | LDHA inh | EPAC1 ag | EPAC2 antag | EPAC2 ag | USP1 inh | EPAC1 antag
O=C(O)C1Nc2c(Cl)cc(Cl)cc2C2C=CCC12 (stereo unspecified) | -1.5 | 4.7% | -2.2% | 0.6% | ? | 17.8µM*
O/N=C(/C[n+]1csc2ccccc21)c1ccccc1 | -1.3 | nt | nt | nt | nt | nt
COc1ccccc1-c1ccc([C@@H]2C[C@H]3[C@H](CON3C)CN2C(=O)c2ccco2)cc1 | -32.2* | -0.8% | -3.6% | 13.3% | -32.2% | 1.9%
Cc1ccccc1CC(=O)N1CC(C)OC(C)C1 (stereo unspecified) | -9.1 | -13.2% | 7.1% | 10.4% | -17.1% | -10.2%
CCSc1nnc(-c2sc3nnc(-c4ccccc4)c(-c4ccccc4)c3c2N)o1 | 6.5 | 2.0% | 167.8% | 100µM* | 17.8µM* | -10.9%
CCOC(=O)c1c(C)nc2sc(C(N)=O)c(N)c2c1-c1ccccc1 | -4.7 | -7.1% | -3.1% | 7.94µM* | -23.1% | -3.5%
CCc1ccc(CNc2ccc3c(c2)ncn3CC)cc1 | 15.8 | -6.0% | -12.1% | 3.5% | -21.0% | ?
N#CCN(CC#N)C(=O)c1ccc2c(c1)OCCCO2 | 0.4 | nt | nt | nt | nt | nt
O=C(O)CCC(=O)NCCN1CCCC1 | 5.9 | nt | nt | nt | nt | nt
O=C(O)C(c1ccccc1)N1C(=O)/C(=C/c2cccs2)SC1=S (stereo unspecified) | -3.7 | -1.8% | 56.2µM* | -10.9% | -7.3% | -18.3%
O=C(Nc1cccc(-c2nnc3n2CCCCC3)c1)c1n[nH]c(=O)c2ccccc12 | -11.4 | nt | nt | nt | nt | nt
N#C/C(=C\c1ccc(OCc2ccccc2)cc1)C(=O)Nc1nc2c(s1)CCN(Cc1ccccc1)C2 | -6.8 | -4.5% | 36.9% | -7.9% | -18.5% | 4.8%
Cn1cc([C@]2(O)C(=O)Nc3ccc(Br)cc32)c2ccccc21 | -2.8 | -5.0% | 50.1µM* | -1.6% | nt | -0.2%
CCOc1cc(/C=C2\C(=O)N(c3nc(-c4ccc(Br)cc4)cs3)N=C2c2ccccc2)ccc1O | -0.8 | -4.6% | 3.0% | -14.0% | ? | 35.5µM*
CCOC(=O)C1CCCCN1Cc1cccc(Oc2ccccc2)c1 (stereo unspecified) | -0.2 | -3.4% | 39.8µM* | 2.9% | 2.7% | -15.0%
N#Cc1cc(C(=O)c2cc(F)ccc2O)cn(C2CC2)c1=O | -3.2 | nt | nt | nt | nt | nt
O=C(O)C1OC1(c1ccccc1Cl)c1ccccc1Cl (stereo unspecified) | -13.1 | 14.6% | -4.4% | 4.5% | -5.4% | -14.3%
COc1cc(/C=C2\C(=N)N3N=C(C)SC3=NC2=O)cc(OC)c1OCCOc1ccccc1C | -4.6 | 9.8% | -1.3% | -3.7% | -15.6% | -20.0%
CC1CC1c1ccc(/C=C(\C#N)C(=O)Nc2ccc(Cl)cc2)o1 (stereo unspecified) | -4.7 | 100µM* | -1.4% | 21.6% | -18.6% | 10.1%
COc1ccc2nc(NNC(=O)c3cc(=O)c4ccccc4o3)sc2c1 | 11.8 | -7.7% | -6.9% | -2.2% | 28.2µM* | -4.5%
Oc1ccc(Cl)cc1C=NCc1ccc(F)cc1 | -0.3 | nt | nt | nt | nt | nt
O=C(N/N=C/c1ccccn1)c1cc(-c2ccc3ccccc3c2)n[nH]1 | -34.4* | 9.1% | -11.8% | 21.0% | -11.9% | ?
